Laboratory results from PubChem BioAssay (NCATS).
Where “and” joins values, the source holds several entries; their conditions need not be identical. Equal values may be shown once. Results filed as inconclusive are left out. More than one record can exist for a structure, and the calls need not agree. Calls of active or inactive are those of the source. Unless noted, calls follow the shape of the dose curve; as a rule, active = well fitted curve in the direction sought with a large enough effect; inconclusive = small, poorly fitted or top-dose-only effect, or another doubt; inactive = no such curve, though single readings can be large; an effect the other way counts as inactive or inconclusive.

Assays:
[1] = qHTS Assay for Identification of Small Molecule Antagonists for NFkB Signaling Pathway (AID 895; active = well fitted inhibition curve with a large enough effect in the signal ratio, with a control signal flat, not every such curve was filed as active; the % refers to the signal ratio; also: potency is read from the fitted curve at half-maximal effect)
Method in brief: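 ME-180 NFkB-bla cells (beta-lactamase under NFkB response element), plated overnight, treated with compound then 10 pM TNF alpha (about EC50) for 5 hrs at 37 C. LiveBLAzer FRET read at 460/530 nm emission, 405 nm excitation.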

[2] = biological target: Cytochrome P450 2C19 (Homo sapiens) (UniProt P33261); assay: qHTS Assay for Inhibitors and Substrates of Cytochrome P450 2C19 (AID 899); also: nearly all actives have a fitted effect of over 60% in size; also: potency is read from the fitted curve at half-maximal effect
Method in brief: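 5 nM human CYP2C19 with 10uM Luciferin-H EGE (at KM) in 50mM KPO4, compound preincubated 10 min at 37C, then NADPH regeneration for 60 min at 37C. Luciferin read by luminescence after detection reagent; normalized to 57uM ketoconazole as full inhibition.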

[3] = qHTS Assay for Identification of Small Molecule Agonists for Thrombopoietin (TPO) Signaling Pathway (AID 917); also: potency is read from the fitted curve at half-maximal effect
Method in brief: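 Ba/F3 (mouse) + hTPO receptor + GpIIb-promoter luciferase; IL-3 withdrawn overnight; compound + 26 pM TPO (EC50), 24 hrs, 37 C, 5% CO2; Steadylite luminescence, 10 min RT.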

[4] = biological target: Muscarinic acetylcholine receptor M1 (Rattus norvegicus) (UniProt P08482); assay: qHTS Assay for Antagonists of Acetylcholine Muscarinic M1 Receptor: Measurement of IP-One Response (AID 944); also: nearly all actives have a fitted effect of over 75% in size; also: potency is read from the fitted curve at half-maximal effect
Method in brief: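 Antagonism was measured as loss of carbachol-driven (EC80) IP1 accumulation in CHO cells carrying rat M1, using a homogeneous IP-One TR-FRET kit read at 620 and 665 nm.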

[5] = biological target: Pyruvate kinase (Leishmania mexicana) (UniProt Q27686); assay: qHTS Validation Assay for Inhibitors of Leishmania Mexicana Pyruvate Kinase (AID 945);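 also: 0% = DMSO only neutral control wells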
Method in brief: (§1)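 The enzyme is a highly purified E451W mutant of LmPYK used at 0.2 nM. It converts 0.5 mM PEP and 0.1 mM ADP over 1 h at room temperature; product ATP is quantified by luciferase luminescence relative to DMSO controls.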

[6] = biological target: Pyruvate kinase PKM (Homo sapiens) (UniProt P14618); assay: qHTS Assay for Activators of Human Muscle Pyruvate Kinase (AID 954; active = well fitted curve in the direction sought with a large enough effect, not every such curve was filed as active;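 also: 0% = uninhibited enzyme and -100% = no enzyme or full thiadiazolimine inhibition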)
Method in brief: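 A coupled luminescent readout tracked ATP made from ADP by purified PKM2. Final conditions included 0.1 nM enzyme, PEP and ADP at 0.5 and 0.1 mM, pH 7.2 imidazole buffer with BSA, and a one-hour room-temperature reaction.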

[7] = qHTS Assay for Identification of Small Molecule Agonists for Hypoxia Response Element Signaling Pathway (AID 914; active = well fitted activation curve with a large enough effect in the signal ratio, with a control signal flat, not every such curve was filed as active; the % refers to the signal ratio; also: % of control where 0% means no effect); details: ME-180 (cervical carcinoma) HRE-bla reporter, beta-lactamase ratio, CoCl2, 17 h; activation: stronger effect = higher value
Method in brief: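 Cells were plated overnight, pin-dosed with compound in a titration series, co-stimulated with EC50 CoCl2 and incubated 17 hours at 37 degrees Celsius. CCF4 substrate was then loaded, and AC50 values came from the 460nm/530nm ratio.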

[8] = biological target: Muscarinic acetylcholine receptor M1 (Rattus norvegicus) (UniProt P08482); assay: qHTS Assay for Antagonists of Acetylcholine Muscarinic M1 Receptor: Kinetic Measurement of Intracellular Calcium Response (AID 943); also: nearly all actives have a fitted effect of over 75% in size; also: potency is read from the fitted curve at half-maximal effect
Method in brief: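 Quantitative HTS in CHO-M1 (rat receptor) cells: 10 min compound exposure ahead of 100 nM carbachol, Fluo-4 fluorescence followed 4 min, value expressed as peak-to-basal ratio.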

[9] = Confirmation and Secondary Assay for Modulators of Hemoglobin Beta Chain Splicing at IVS2 654 locus (AID 910);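 also: HeLa cells stably carrying EGFP split by mutant beta-globin IVS2-654 intron; % of control where 0% means no effect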
Method in brief: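 HeLa cells stably expressing EGFP interrupted by β-globin IVS2-654 intron, seeded overnight in Opti-MEM/2% FCS, then treated 2 days at 37 °C. Restored splicing read as total peak GFP intensity per well by laser scanning cytometry (488 nm excitation, 500–520 nm emission); 500 nM antisense PNA as control.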

[10] = Confirmation and Secondary Assay for Modulators of Hemoglobin Beta Chain Splicing at IVS2 705 locus (AID 930);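 also: HeLa cells stably expressing the EGFP-705 splicing reporter; GFP fluorescence per well restored by corrected splicing of the IVS2-705 intron in EGFP; series mostly up to about 46 µM; % of control where 0% means no effect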
Method in brief: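 Splice-correction reporter: EGFP cDNA split by beta-globin intron 2 bearing the 705 mutation, stably in HeLa. Compound incubation 2 days, 37C; fluorescent objects 5-250 µm summed per well.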

[11] = biological target: Pyruvate kinase (Leishmania mexicana) (UniProt Q27686); assay: qHTS Validation Assay for Activators of Leishmania Mexicana Pyruvate Kinase (AID 959)
Method in brief: as §1

Chain of Pyruvate kinase PKM (Homo sapiens) (P14618 whole entry, looked up): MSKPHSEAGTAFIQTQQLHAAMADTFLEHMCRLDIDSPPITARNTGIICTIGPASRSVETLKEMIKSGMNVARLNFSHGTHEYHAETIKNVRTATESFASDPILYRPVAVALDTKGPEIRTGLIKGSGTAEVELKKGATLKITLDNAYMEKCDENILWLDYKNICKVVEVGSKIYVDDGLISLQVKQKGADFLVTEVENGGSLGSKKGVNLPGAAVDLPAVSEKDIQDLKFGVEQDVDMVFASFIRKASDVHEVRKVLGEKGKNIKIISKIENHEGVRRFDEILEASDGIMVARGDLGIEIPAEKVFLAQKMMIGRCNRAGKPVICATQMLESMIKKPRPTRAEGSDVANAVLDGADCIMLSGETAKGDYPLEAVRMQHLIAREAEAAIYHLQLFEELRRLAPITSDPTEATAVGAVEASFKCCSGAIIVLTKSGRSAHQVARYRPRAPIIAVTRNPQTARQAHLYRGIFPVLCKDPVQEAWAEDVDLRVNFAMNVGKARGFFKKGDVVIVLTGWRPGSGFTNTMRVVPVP
Chain of Pyruvate kinase (Leishmania mexicana) (Q27686 2-499 E452W): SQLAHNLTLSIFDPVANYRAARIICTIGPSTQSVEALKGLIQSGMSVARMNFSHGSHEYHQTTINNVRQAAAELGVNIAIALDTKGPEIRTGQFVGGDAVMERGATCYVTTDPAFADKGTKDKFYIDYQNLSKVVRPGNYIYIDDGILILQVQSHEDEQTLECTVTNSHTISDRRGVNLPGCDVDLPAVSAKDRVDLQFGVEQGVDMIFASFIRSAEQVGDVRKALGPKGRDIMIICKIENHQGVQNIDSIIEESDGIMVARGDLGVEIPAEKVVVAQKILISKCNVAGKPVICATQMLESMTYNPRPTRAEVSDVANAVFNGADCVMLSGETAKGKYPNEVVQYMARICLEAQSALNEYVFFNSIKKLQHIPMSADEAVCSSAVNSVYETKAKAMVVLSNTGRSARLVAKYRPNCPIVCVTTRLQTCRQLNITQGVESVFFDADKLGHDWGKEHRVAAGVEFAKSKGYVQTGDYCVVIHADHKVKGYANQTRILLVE
Chain of Cytochrome P450 2C19 (Homo sapiens) (P33261 whole entry, looked up): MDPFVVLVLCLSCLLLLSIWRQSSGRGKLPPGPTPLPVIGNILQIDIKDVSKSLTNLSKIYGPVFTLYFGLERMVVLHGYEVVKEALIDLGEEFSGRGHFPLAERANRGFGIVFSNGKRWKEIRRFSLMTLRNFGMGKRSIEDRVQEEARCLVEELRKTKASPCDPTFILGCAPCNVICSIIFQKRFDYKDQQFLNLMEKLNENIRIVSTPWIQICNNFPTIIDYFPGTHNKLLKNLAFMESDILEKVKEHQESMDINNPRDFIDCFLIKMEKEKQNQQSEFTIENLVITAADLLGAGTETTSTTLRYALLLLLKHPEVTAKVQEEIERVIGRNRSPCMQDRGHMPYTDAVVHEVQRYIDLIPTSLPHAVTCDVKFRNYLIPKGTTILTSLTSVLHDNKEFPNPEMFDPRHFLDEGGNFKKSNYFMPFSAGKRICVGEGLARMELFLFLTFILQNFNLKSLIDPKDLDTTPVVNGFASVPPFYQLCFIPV
Chain of Muscarinic acetylcholine receptor M1 (Rattus norvegicus) (P08482 whole entry, looked up): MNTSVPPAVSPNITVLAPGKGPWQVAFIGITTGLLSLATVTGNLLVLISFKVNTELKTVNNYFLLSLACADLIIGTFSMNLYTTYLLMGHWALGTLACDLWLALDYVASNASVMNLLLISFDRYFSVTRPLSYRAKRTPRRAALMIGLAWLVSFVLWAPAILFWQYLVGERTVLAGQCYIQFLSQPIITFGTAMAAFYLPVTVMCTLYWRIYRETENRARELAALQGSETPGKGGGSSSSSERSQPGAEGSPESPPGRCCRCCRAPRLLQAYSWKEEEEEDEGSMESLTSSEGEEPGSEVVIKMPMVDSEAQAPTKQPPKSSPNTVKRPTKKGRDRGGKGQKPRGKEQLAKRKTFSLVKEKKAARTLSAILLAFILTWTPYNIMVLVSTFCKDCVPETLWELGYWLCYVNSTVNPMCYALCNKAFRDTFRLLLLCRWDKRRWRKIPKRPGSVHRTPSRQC

Cc1nc2c(OCc3ccccc3)cccn2c1CC#N
inactive: Potency [1] | Potency [2] | Potency [3] | Potency [4] | Potency [5] | outcome [6]

C/C(=C\c1ccc(C(=O)O)cc1)c1ccc2c(c1)C(C)(C)CCC2(C)C
active: Potency [1] 10 µM
inactive: activation [7] -65.3% | Potency [4] | Potency [5] | outcome [6]

COc1ccc(-c2ccc(N)[n+](CCCC(=O)O)n2)cc1
inactive: Potency [1] | Potency [3] | Potency [8] | Potency [4] | Potency [5] | outcome [6]

O=C(O)C1=CCNCC1
inactive: Potency [1] | Potency [9] | Potency [3] | outcome [10] | Potency [4] | Potency [5] | outcome [6]

O=C(O)c1cccnc1C(=O)O
inactive: Potency [1] | Potency [2] | Potency [9] | Potency [3] | outcome [10] | Potency [8] | Potency [4] | Potency [5] | outcome [6]

CSC(=N)N
active: Potency [2] 631 nM
inactive: Potency [1] | Potency [3] | Potency [8] | Potency [4] | Potency [5] | outcome [6]

N#Cc1cc2nc(O)c(O)nc2cc1[N+](=O)[O-]
active: Potency [11] 25.1 µM
inactive: Potency [1] | Potency [3] | Potency [8] | Potency [4] | Potency [5] | outcome [6]

CCSC(=N)N
inactive: Potency [1] | Potency [9] | Potency [3] | outcome [10] | Potency [8] | Potency [4] | Potency [5]

NCCCNCCCCNCCCN
inactive and 7.94 µM (active): Potency [2]
inactive: Potency [1] | Potency [4] | Potency [5] | outcome [6]

NCCS(=O)O
inactive: Potency [1] | Potency [2] | Potency [3] | Potency [4] | Potency [5] | outcome [6]

CN[C@H](CC(=O)O)C(=O)O
inactive: Potency [1] | Potency [2] | Potency [3] | Potency [4] | Potency [5]

Cc1ccc2c(c1)C(N1CCN(C)CC1)=Nc1cccnc1N2
inactive: Potency [3] | Potency [5] | outcome [6]
active: Potency [1] 11.2 µM | Potency [8] 35.5 nM | Potency [4] 79.4 nM

CCCn1c(=O)c2[nH]c(C3CCCC3)nc2n(CCC)c1=O
inactive: Potency [1] | Potency [2] | Potency [9] | Potency [3] | outcome [10] | Potency [4] | Potency [5] | outcome [6]

O=C(O)c1cc(=O)cc(C(=O)O)[nH]1
active: Potency [1] 3.55 µM
inactive: Potency [3] | Potency [4] | Potency [5] | outcome [6]

C[N+](C)(C)CC=O
inactive: Potency [1] | Potency [3] | Potency [4] | Potency [5] | outcome [6]

NC(=Nc1ccccc1)NC(=O)c1nc(Cl)c(N)nc1N
inactive: Potency [5] | outcome [6]
active: Potency [1] 7.94 µM | Potency [3] 2.51 µM

N[C@H](C(=O)O)[C@H](O)C(=O)O
inactive: Potency [1] | Potency [3] | Potency [4] | Potency [5] | outcome [6]

c1ccc2nc(C3=NCCN3)ccc2c1
inactive: Potency [1] | Potency [3] | Potency [5] | outcome [6]

NOCC(=O)O
inactive: Potency [1] | Potency [5] | outcome [6]

CC[N+](CC)(CC)CC(=O)Nc1c(C)cccc1C
inactive: Potency [1] | Potency [3] | Potency [5] | outcome [6]

CCCC(=O)NCCc1c2n(c3ccc(OC)cc13)CCCc1ccccc1-2
inactive: Potency [1] | Potency [4] | Potency [5] | outcome [6]

O=C(O)C1=CCCN(CCON=C(c2ccccc2)c2ccccc2)C1
inactive: Potency [1] | Potency [3] | Potency [4] | Potency [5]

Nc1ccc(-c2nc3ccc(-c4nc5ccc(N)cc5[nH]4)cc3[nH]2)cc1
inactive: Potency [3] | Potency [4] | outcome [6] | Potency [11]
active: Potency [1] 1.12 µM

CCCCCCCCCCCCCCSCC(=O)O
inactive: Potency [1] | Potency [3] | Potency [4] | Potency [5] | outcome [6]

Cc1nc(N=Nc2cc(S(=O)(=O)O)c3cc([N+](=O)[O-])cc(S(=O)(=O)O)c3c2)c(COP(=O)(O)O)c(C=O)c1O
inactive: Potency [1] | Potency [4] | Potency [5] | outcome [6]

Clc1nccc2c1ccc1ccccc12
inactive: Potency [1] | Potency [3] | Potency [5] | outcome [6]

CCN(CC)CCOC(=O)c1cc(Cl)c(N)cc1OC
inactive: Potency [1] | Potency [3] | Potency [4] | Potency [5] | outcome [6]

O=C(c1ccc2c(c1)OCCO2)N1CCCCC1
inactive: Potency [2]

C=CCn1c(=O)c2c(nc(-c3ccc(S(=O)(=O)O)cc3)n2C)n(C)c1=O
inactive: Potency [1] | Potency [3] | Potency [8] | Potency [5] | outcome [6]

O=c1[nH]ccc2c(O)cccc12
inactive: Potency [1] | Potency [3] | Potency [4] | Potency [5]

O=C1NC(=O)c2cc(Nc3ccccc3)c(Nc3ccccc3)cc21
active: Potency [1] 10 µM
inactive: Potency [4] | Potency [5] | outcome [6]

O=C1Nc2ccc(I)cc2/C1=C/c1cc(Br)c(O)c(Br)c1
inactive: Potency [3] | Potency [8] | Potency [5] | outcome [6]
active: Potency [1] 8.91 µM

Cc1nc(N=Nc2ccc(S(=O)(=O)O)cc2S(=O)(=O)O)c(COP(=O)(O)O)c(C=O)c1O
active: Potency [11] 3.98 µM
inactive: Potency [1] | Potency [8] | Potency [4] | Potency [5] | outcome [6]
